Each structure is given as a SMILES string. Inconclusive results are not listed. The source made the active and inactive calls. How the source made its calls: active means hit-call score of the fitted dose curve at least 0.9, where 1 is the maximum; inconclusive means response in the unintended direction; inactive means score below 0.9.

The assay is described as follows: ATG_M_61_EcoTox2: Attagene TRANS-FACTORIAL EcoTox-2 HepG2 Assay for M61 Transcription Factor (Internal Marker). Here is the method:
ATG_EcoTox2 is a cell-based, multiplexed assay created by modifying the existing Attagene TRANS-FACTORIAL system to include a panel of nuclear receptors from some or all the following species: human (Homo sapiens), african clawed frog (Xenopus laevis), rainbow trout (Oncorhynchus mykiss), japanese medaka (Oryzias latipes), and zebrafish (Danio rerio). The ECOTOX2-FACTORIAL format uses HepG2, a human liver cell line, with measurements taken at 24 hours after chemical dosing in a 24-well plate. ATG_M_61_EcoTox2 is one of 29 assay components calculated in the ATG_EcoTox2 assay. It is designed to make measurements of mRNA induction, a form of inducible reporter, as detected with fluorescence intensity signals by Reverse transcription polymerase chain reaction (RT-PCR) and Capillary electrophoresis technology.The assay endpoint ATG_M_61_EcoTox2 was analyzed in the positive analysis fitting direction relative to DMSO as the negative control and baseline of activity. Using a type of inducible reporter, measures of mRNA for gain-of-signal activity can be used to understand the background control at the transcription factor-level as they relate to the gene. Furthermore, this assay endpoint can be referred to as a secondary readout, because this assay has produced multiple assay endpoints where this one serves a background control function. To generalize the intended target to other relatable targets, this assay endpoint is annotated to the background measurement intended target family, where the subfamily is internal marker.
Human liver HepG2 cells are transiently transfected with multiple reporter transcription units (MRTUs) in 6-well plates using FuGene 6 reagent (Roche; 3 ml FuGene/1 mg DNA). The MRTU constructs are regulated by a cis-regulating element (promoter). Each RTU expresses a GAL4-UAS that regulates the transcription of a nearby target reporter gene sequence. A major difference between the CIS and TRANS system is that in CIS activities of endogenous TFs are measured, whereas the TRANS assay evaluates changes in activities of exogenous, chimeric NR-Gal4 proteins. […] At the end of 24 hour incubation, total RNA was isolated using TriZol reagent (Invitrogen). The isolated RNA is then reverse-transcribed using oligo(dT) primer and Mo-MLV reverse transcriptase (Invitrogen) with DNAse I (Ambion) treatment for 30 min. The one-tenth of the produced cDNA was amplified by PCR using Taq DNA polymerase (Invitrogen) and two reporter sequence-specific primers. […] The fragments were purified using Qiaquick PCR columns (Qiagen), analyzed on an ABI 3130xL genetic analyzer (Applied Biosystems) with peak positions identified by using a set of X-rhodamine (ROX)-labeled MapMarker1000 molecular weight standards (BioVentures). […]
Consider `O=S(=O)(O)C(F)(F)C(F)(F)C(F)(F)C(F)(F)C(F)(F)C(F)(F)F`, for which the compound was called inactive.

For the compound `CCCCOCN(C(=O)CCl)c1c(CC)cccc1CC`, the call was inactive. For `O=P(Oc1ccccc1)(Oc1ccccc1)Oc1ccccc1`, the compound was called inactive. Consider `O=C(O)C(F)(F)C(F)(F)C(F)(F)C(F)(F)C(F)(F)C(F)(F)C(F)(F)F`, for which the outcome was inactive.
